Test results: the supplement of paper PMC12669032

Tests used:
Test in all cases: growth AUC relative to DMSO control (median of replicates) (fraction); higher = more growth (less inhibition), active = hit call of the paper
Conditions in all cases: 20 µM; 24 h;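 active = AUC reduced over 20% with Padj below 0.05 in at least 2 of 3 replicates; inactive = otherwise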
Akkermansia muciniphila = system: Akkermansia muciniphila
In short: (§1)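 Each value is the median of three biological replicates, grown on separate days, of a gut bacterial monoculture incubated anaerobically at 37 °C in mGAM with 20 µM compound (1% DMSO). Cultures started at OD600 0.05 and were read at OD600 hourly for 24 h, with the minimum OD set to 0. Area under the growth curve was normalised to the plate median of solvent-only wells, or to row and column medians on the industrial chemical plate.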

Bacteroides caccae = system: Bacteroides caccae
In short: as §1

Bacteroides clarus = system: Bacteroides clarus
In short: as §1

Bacteroides dorei = system: Bacteroides dorei
In short: as §1

Bacteroides stercoris = system: Bacteroides stercoris
In short: as §1

[1] = system: Bacteroides thetaiotaomicron
In short: as §1

Bacteroides uniformis = system: Bacteroides uniformis
In short: as §1

[2] = system: Bifidobacterium longum subsp. longum
In short: as §1

Clostridium difficile = system: Clostridium difficile
In short: as §1

Collinsella aerofaciens = system: Collinsella aerofaciens
In short: as §1

Coprococcus comes = system: Coprococcus comes
In short: as §1

Escherichia coli ED1a = system: Escherichia coli ED1a
In short: as §1

Escherichia coli IAI1 = system: Escherichia coli IAI1
In short: as §1

Eubacterium rectale = system: Eubacterium rectale
In short: as §1

[3] = system: Fusobacterium nucleatum subsp. animalis
In short: as §1

Lactobacillus gasseri = system: Lactobacillus gasseri
In short: as §1

Lactobacillus paracasei = system: Lactobacillus paracasei
In short: as §1

Odoribacter splanchnicus = system: Odoribacter splanchnicus
In short: as §1

[4] = system: Parabacteroides distasonis
In short: as §1

Parabacteroides merdae = system: Parabacteroides merdae
In short: as §1

Measured: growth AUC

CC1(C)[C@H](C(=O)O[C@H](C#N)c2cccc(Oc3ccccc3)c2)[C@@H]1/C=C\C(=O)OC(C(F)(F)F)C(F)(F)F
inactive: Akkermansia muciniphila 0.955 | Bacteroides caccae 1.01 | Bacteroides clarus 0.976 | Bacteroides dorei 1.02 | Bacteroides stercoris 0.92 | [1] 1.03 | Bacteroides uniformis 1.01 | [2] 0.931 | Clostridium difficile 1.03 | Collinsella aerofaciens 1.07 | Coprococcus comes 1.03 | Escherichia coli ED1a 1.01 | Escherichia coli IAI1 1.1 | Eubacterium rectale 0.984 | [3] 0.986 | Lactobacillus gasseri 1.12 | Lactobacillus paracasei 0.984 | Odoribacter splanchnicus 1.03 | [4] 0.994 | Parabacteroides merdae 1.01

CCN(CC)C(=O)/C(Cl)=C(/C)OP(=O)(OC)OC
inactive: Akkermansia muciniphila 1.19 | Bacteroides caccae 1 | Bacteroides clarus 0.975 | Bacteroides dorei 0.921 | Bacteroides stercoris 0.977 | [1] 0.958 | Bacteroides uniformis 0.979 | [2] 1.02 | Clostridium difficile 0.94 | Collinsella aerofaciens 0.967 | Coprococcus comes 0.978 | Escherichia coli ED1a 0.942 | Escherichia coli IAI1 0.953 | Eubacterium rectale 1.08 | [3] 1 | Lactobacillus gasseri 0.886 | Lactobacillus paracasei 0.969 | Odoribacter splanchnicus 0.935 | [4] 0.888 | Parabacteroides merdae 0.978

CCSC(C)CC1CC(=O)C(/C(CC)=N/OC/C=C/Cl)=C(O)C1 (mixture of isomers)
inactive: Akkermansia muciniphila 1.13 | Bacteroides caccae 1.05 | Bacteroides clarus 1.03 | Bacteroides dorei 1.01 | Bacteroides stercoris 1.11 | [1] 1.01 | Bacteroides uniformis 1.02 | [2] 1.01 | Clostridium difficile 1.04 | Collinsella aerofaciens 1.04 | Coprococcus comes 1.06 | Escherichia coli ED1a 1.03 | Escherichia coli IAI1 1.01 | Eubacterium rectale 1.03 | [3] 1.1 | Lactobacillus gasseri 0.865 | Lactobacillus paracasei 1.06 | Odoribacter splanchnicus 1.02 | [4] 0.958 | Parabacteroides merdae 1.02

CCCCCCCCCCCCCN1CC(C)OC(C)C1 (stereo not given)
inactive: Akkermansia muciniphila 0.931 | Bacteroides caccae 0.969 | Bacteroides clarus 1 | Bacteroides dorei 1.01 | Bacteroides stercoris 1.03 | [1] 0.993 | Bacteroides uniformis 0.982 | [2] 0.908 | Clostridium difficile 0.923 | Collinsella aerofaciens 0.941 | Coprococcus comes 0.999 | Escherichia coli ED1a 1.01 | Escherichia coli IAI1 0.966 | Eubacterium rectale 0.991 | [3] 0.964 | Lactobacillus gasseri 0.937 | Lactobacillus paracasei 1.08 | Odoribacter splanchnicus 0.984 | [4] 0.984 | Parabacteroides merdae 0.973

O=c1[nH]c2c(c(=O)n1C1CCCCC1)CCC2
inactive: Akkermansia muciniphila 0.895 | Bacteroides caccae 1.01 | Bacteroides clarus 0.944 | Bacteroides dorei 0.957 | Bacteroides stercoris 0.925 | [1] 0.978 | Bacteroides uniformis 0.972 | [2] 0.963 | Clostridium difficile 0.972 | Collinsella aerofaciens 0.95 | Coprococcus comes 0.945 | Escherichia coli ED1a 0.99 | Escherichia coli IAI1 0.987 | Eubacterium rectale 0.899 | [3] 0.834 | Lactobacillus gasseri 0.923 | Lactobacillus paracasei 1.02 | Odoribacter splanchnicus 0.98 | [4] 0.999 | Parabacteroides merdae 0.973

CC(C)OC(=O)C(C(=O)OC(C)C)=C1SCCS1
inactive: Akkermansia muciniphila 1.07 | Bacteroides caccae 0.993 | Bacteroides clarus 1.01 | Bacteroides dorei 0.995 | Bacteroides stercoris 0.955 | [1] 0.974 | Bacteroides uniformis 1.01 | [2] 1.04 | Clostridium difficile 1.02 | Collinsella aerofaciens 0.984 | Coprococcus comes 1.06 | Escherichia coli ED1a 1.01 | Escherichia coli IAI1 0.988 | Eubacterium rectale 1.02 | [3] 1.02 | Lactobacillus gasseri 0.977 | Lactobacillus paracasei 0.98 | Odoribacter splanchnicus 0.995 | Parabacteroides merdae 1.01
active: [4] 0.782

O=C(O)CCl
inactive: Akkermansia muciniphila 0.94 | Bacteroides caccae 0.966 | Bacteroides clarus 0.991 | Bacteroides dorei 0.982 | Bacteroides stercoris 1.07 | [1] 1 | Bacteroides uniformis 0.947 | [2] 0.938 | Clostridium difficile 0.995 | Collinsella aerofaciens 0.976 | Coprococcus comes 0.98 | Escherichia coli ED1a 0.995 | Escherichia coli IAI1 0.984 | Eubacterium rectale 0.974 | [3] 0.929 | Lactobacillus gasseri 1.03 | Lactobacillus paracasei 1.03 | Odoribacter splanchnicus 0.986 | [4] 0.949 | Parabacteroides merdae 1.02

CCOP(=O)(N=C1SCC(C)S1)OCC (stereo not given)
inactive: Akkermansia muciniphila 0.979 | Bacteroides caccae 0.995 | Bacteroides clarus 0.966 | Bacteroides dorei 1.03 | Bacteroides stercoris 0.983 | [1] 1.01 | Bacteroides uniformis 1.03 | [2] 1.03 | Clostridium difficile 0.977 | Collinsella aerofaciens 1 | Coprococcus comes 1.03 | Escherichia coli ED1a 1.02 | Escherichia coli IAI1 0.951 | Eubacterium rectale 1.1 | [3] 1.09 | Lactobacillus gasseri 0.985 | Lactobacillus paracasei 0.971 | Odoribacter splanchnicus 1.04 | [4] 0.977 | Parabacteroides merdae 0.976

C[N+]1(C)CCCCC1.[Cl-]
inactive: Akkermansia muciniphila 0.993 | Bacteroides caccae 1.02 | Bacteroides clarus 1.03 | Bacteroides dorei 1.02 | Bacteroides stercoris 1.02 | [1] 1.03 | Bacteroides uniformis 1.05 | [2] 1.01 | Clostridium difficile 1.01 | Collinsella aerofaciens 1.02 | Coprococcus comes 1.07 | Escherichia coli ED1a 1.03 | Escherichia coli IAI1 0.992 | Eubacterium rectale 1.2 | [3] 1.09 | Lactobacillus gasseri 0.976 | Lactobacillus paracasei 1.02 | Odoribacter splanchnicus 0.941 | [4] 1 | Parabacteroides merdae 1.04

O=[N+]([O-])c1ccc(Oc2ccc(Cl)cc2Cl)cc1
active: [4] 0.655
inactive: Akkermansia muciniphila 1.09 | Bacteroides caccae 0.959 | Bacteroides clarus 0.971 | Bacteroides dorei 0.973 | Bacteroides stercoris 1.09 | [1] 0.99 | Bacteroides uniformis 0.931 | [2] 0.972 | Clostridium difficile 0.97 | Collinsella aerofaciens 0.998 | Coprococcus comes 0.988 | Escherichia coli ED1a 0.99 | Escherichia coli IAI1 0.983 | Eubacterium rectale 1.07 | [3] 1 | Lactobacillus gasseri 0.789 | Lactobacillus paracasei 0.976 | Odoribacter splanchnicus 0.946 | Parabacteroides merdae 0.967

Oc1ccc(Cl)cc1Cl
inactive: Akkermansia muciniphila 1.15 | Bacteroides caccae 0.802 | Bacteroides clarus 0.979 | Bacteroides dorei 0.893 | Bacteroides stercoris 0.938 | [1] 0.936 | Bacteroides uniformis 0.913 | [2] 1.05 | Clostridium difficile 0.946 | Collinsella aerofaciens 0.909 | Coprococcus comes 1.01 | Escherichia coli ED1a 0.974 | Escherichia coli IAI1 0.979 | Eubacterium rectale 1.13 | [3] 0.93 | Lactobacillus gasseri 0.769 | Lactobacillus paracasei 1.01 | Odoribacter splanchnicus 0.969 | [4] 0.967 | Parabacteroides merdae 0.853

CCC1COC(Cn2cncn2)(c2ccc(Cl)cc2Cl)O1 (stereo not given)
inactive: Akkermansia muciniphila 0.893 | Bacteroides caccae 0.992 | Bacteroides clarus 0.935 | Bacteroides dorei 0.976 | Bacteroides stercoris 0.938 | [1] 0.982 | Bacteroides uniformis 0.956 | [2] 0.976 | Clostridium difficile 0.994 | Collinsella aerofaciens 0.94 | Coprococcus comes 0.982 | Escherichia coli ED1a 0.988 | Escherichia coli IAI1 0.96 | Eubacterium rectale 0.755 | [3] 0.917 | Lactobacillus gasseri 1.1 | Lactobacillus paracasei 0.92 | Odoribacter splanchnicus 0.983 | [4] 1 | Parabacteroides merdae 0.948

Clc1c(Cl)c(Cl)c(Cl)c(Cl)c1Cl
inactive: Akkermansia muciniphila 0.994 | Bacteroides caccae 1.01 | Bacteroides clarus 1 | Bacteroides dorei 1.04 | Bacteroides stercoris 1.08 | [1] 1 | Bacteroides uniformis 0.992 | [2] 0.981 | Clostridium difficile 1 | Collinsella aerofaciens 1.06 | Coprococcus comes 1 | Escherichia coli ED1a 1.01 | Escherichia coli IAI1 1.01 | Eubacterium rectale 1.02 | [3] 0.98 | Lactobacillus gasseri 1.07 | Lactobacillus paracasei 0.936 | Odoribacter splanchnicus 1.03 | [4] 1.03 | Parabacteroides merdae 1.03

O=C(Nc1ccccc1-c1ccc(Cl)cc1)c1cccnc1Cl
inactive: Akkermansia muciniphila 0.987 | Bacteroides caccae 0.998 | Bacteroides clarus 0.986 | Bacteroides dorei 0.998 | Bacteroides stercoris 1.01 | [1] 0.958 | Bacteroides uniformis 0.966 | [2] 1.03 | Clostridium difficile 0.998 | Collinsella aerofaciens 0.999 | Coprococcus comes 1 | Escherichia coli ED1a 0.981 | Escherichia coli IAI1 1.01 | Eubacterium rectale 0.968 | [3] 0.956 | Lactobacillus gasseri 1.08 | Lactobacillus paracasei 0.972 | Odoribacter splanchnicus 0.86 | [4] 0.839 | Parabacteroides merdae 0.998

CCCCC(CC)COC(=O)c1ccccc1C(=O)OCC(CC)CCCC (stereo not given)
inactive: Akkermansia muciniphila 1.03 | Bacteroides caccae 0.989 | Bacteroides clarus 0.993 | Bacteroides dorei 0.963 | Bacteroides stercoris 0.898 | [1] 0.993 | Bacteroides uniformis 1.03 | [2] 0.984 | Clostridium difficile 0.977 | Collinsella aerofaciens 0.888 | Coprococcus comes 0.999 | Escherichia coli ED1a 0.983 | Escherichia coli IAI1 0.977 | Eubacterium rectale 1.02 | [3] 1 | Lactobacillus gasseri 0.892 | Lactobacillus paracasei 1.07 | Odoribacter splanchnicus 1.1 | [4] 0.985 | Parabacteroides merdae 0.965

COP(=S)(OC)Oc1ccc(S(C)=O)c(C)c1 (stereo not given)
inactive: Akkermansia muciniphila 0.88 | Bacteroides caccae 1.02 | Bacteroides clarus 1.01 | Bacteroides dorei 1.03 | Bacteroides stercoris 1.16 | [1] 0.962 | Bacteroides uniformis 1.03 | [2] 1.02 | Clostridium difficile 1.01 | Collinsella aerofaciens 1.03 | Coprococcus comes 1.04 | Escherichia coli ED1a 0.975 | Escherichia coli IAI1 1.04 | Eubacterium rectale 1.06 | [3] 1.02 | Lactobacillus gasseri 1.02 | Lactobacillus paracasei 1.01 | Odoribacter splanchnicus 0.979 | [4] 1.03 | Parabacteroides merdae 0.988
